Source: PubChem (National Center for Advancing Translational Sciences (NCATS))
Pf growth 48h: Primary qHTS for delayed death inhibitors of the malarial parasite plastid, 48 hour incubation; P. falciparum luciferase growth in erythrocytes, 48 h; Potency, µM (doses to about 28.7 µM), usual class: inhibitors; 310,000 compounds, 5.9% hits
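Firefly luciferase activity from engineered P. falciparum reports growth; inhibitors lower the luminescent signal. Cultures contained 2% hematocrit erythrocytes at 0.1% final parasitemia.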
SARS PLpro yeast: qHTS of Yeast-based Assay for SARS-CoV PLP | S. cerevisiae expressing SARS-CoV PLpro, growth rescue | Potency, µM (doses to about 32.9 µM), actives largely listed as activators | 330,000 compounds, 0.19% hits | AID 485353, 2010; calls by dose curve; further: nearly all actives have a fitted effect of over 55% in size
Pf growth 96h: Primary qHTS for delayed death inhibitors of the malarial parasite plastid, 96 hour incubation | 320,000 compounds, 6.9% hits | Potency, µM (top dose mostly 28.7 µM), most hits filed as inhibitors | P. falciparum luciferase reporter growth, 96 h
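Parasite growth measured via integrated firefly luciferase reporter in P. falciparum. Infected erythrocytes at 2% hematocrit, 0.05% parasitemia final were treated 96 hours at 37 C under 5% CO2, and luminescence was read.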
Sm TGR block: qHTS Assay for the Inhibitors of Schistosoma Mansoni Peroxiredoxins. purified TGR, DTNB reduction, TNB absorbance 405 nm. Potency, µM (titrated, usually from 114 µM), hits mostly inhibitors. 360,000 compounds, 3% hits. AID 485364, 2010; further: nearly all actives have a fitted effect of over 60% in size
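Kinetic colorimetric format: TGR-catalysed, NADPH-driven DTNB reduction monitored via TNB absorbance. Enzyme dispensed at 20 nM; compound exposure 15 min at room temperature before reaction start.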
Numbers stand for hits; n = inactive; u = inconclusive; x = not tested or not shown; ! = repeats disagree; [ ] = dose if it differs, or a comment. Most compounds without a hit are left out; they make up all but 12% or so of the library. Unless noted, the call rests on the fitted dose curve; in most records, active means well fitted curve in the direction sought with a large enough effect; inconclusive means small, poorly fitted or top-dose-only effect, or another doubt; inactive means no such curve, though single readings can be large; an effect the other way counts as inactive or inconclusive.

SMILES	Pf growth 48h	SARS PLpro yeast	Pf growth 96h	Sm TGR block
O=C(N/N=C/c1[nH]c2ccccc2c1Cl)c1cccc(Br)c1	u	n	11.7µM	n
CCCc1ccc(Oc2cn[nH]c2-c2ccc(O)c(C)c2O)cc1	n	n	10µM	n
CN(C)N1C(=O)CC(N2CCCC2)C1=O (centres undefined)	n	n	u	22µM
CC(C)C(NC(=O)OCc1ccccc1)C(=O)OCC(=O)NCc1ccco1 (centres undefined)	n	n	n	28.2µM
Cn1c2cc(Br)sc2c2cnn(Cc3c(F)cccc3F)c(=O)c21	n	n	n	n
CCOc1ccc(S(=O)(=O)NCCC(=O)NC2CCC(C)CC2)cc1 (centres undefined)	x	n	x	x
O=C(N/N=C/c1ccco1)c1cnccn1	n	n	n	n
O=C(C[n+]1ccccc1)Nc1ccccc1[N+](=O)[O-]	n	n	n	u
Cc1nnc2ccc(-c3cccc(NS(=O)(=O)c4cc(F)ccc4F)c3)nn12	n	n	u	n
COc1ccc(-c2nc3ccccc3s2)cc1NC(=O)c1ccc(F)cc1	x	x	x	n
O=C(NCc1cccc(F)c1)c1ccc2nc(CCc3ccccc3)oc2c1	x	x	x	n
CC1(C)CC(=O)C(N=Nc2cc(S(=O)(=O)N3CCOCC3)ccc2Cl)=C(O)C1	u	n	n	10µM
Cc1ccc2oc(=O)c3cc(C(=O)NCCCN4C(C)CCCC4C)sc3c2c1 (centres undefined)	u	n	n	n
CCOC(=O)c1c(C)n(-c2ccccc2)c2ccc(O)c(CN(C)C)c12	u	n	n	n
CCOc1ccc(NC(=O)CC2C(=O)N(c3cccc(C)c3)C(=O)N2CCC2=CCCCC2)cc1 (centres undefined)	x	x	x	n
CCOC(=O)c1sc(N/N=C/c2ccccc2)nc1C	n	n	n	n
CCc1ccccc1N1C(=O)CC(N2CCc3ccccc32)C1=O (centres undefined)	n	n	u	x
CN(C)CC(CCC(CN(C)C)C(=O)c1ccccc1)C(=O)c1ccccc1 (centres undefined)	6.57µM	n	13.1µM	2µM
CCOc1ccc(N2CC(NC(=O)Cc3ccccc3)CC2=O)cc1 (centres undefined)	x	x	x	n
CC1=Nc2ccccc2N=C(NC(=O)CSc2nnnn2-c2ccccc2)C1c1ccccc1 (centres undefined)	u	x	n	n
O=C(Cn1c(CO)nc2ccccc21)NCCc1ccc(F)cc1	n	n	n	n
COc1ccccc1-c1ccc(/C=C2\C=CC(=O)O2)o1	n	n	n	14.1µM
COc1cc(C2C3=C(CC(c4ccco4)CC3=O)Nc3ccccc3N2C(C)=O)cc(OC)c1OC (centres undefined)	n	n	n	79µM
Cc1ccc(Cn2c(O)c(N=NC(=S)Nc3ccccc3F)c3cc(S(=O)(=O)N4CCOCC4)ccc32)cc1	3.29µM	n	n	n
CN(C(=O)CSc1nc(-c2ccc(C(C)(C)C)cc2)c(C#N)c(=O)[nH]1)C1CCCCC1	n	u	n	n
SMILES	Pf growth 48h	SARS PLpro yeast	Pf growth 96h	Sm TGR block
COc1ccc(-c2csc3ncnc(N4CCN(c5ccc(OC)cc5)CC4)c23)cc1	u	n	13µM	n
COc1ccc(-c2ccc(F)cc2)cc1[C@H]1[C@H]2C=CC[C@@H](C)[C@@H]2C(=O)N1Cc1ccccc1	11.7µM	n	u	n
COc1cc(NC(=S)NN2CCN(C)CC2)cc(OC)c1OC	n	n	n	n
COc1ccccc1OCCOC(=O)Nc1ccccc1	n	n	8.3µM	n
Cc1[nH]c2ccccc2c1CCNC(=O)c1ccc2c(c1[N+](=O)[O-])C(=O)c1ccccc1C2=O	u	n	u	n
COc1ccccc1Nc1ncccc1C(=O)O	n	n	9.28µM	n
O=C1NC(c2cn(-c3ccccc3)nc2-c2cccs2)C(C(=O)c2cccnc2)C(O)(C(F)(F)F)N1 (centres undefined)	x	n	13µM	u
O=C(NCc1ccccc1Cl)c1ccc2c(c1)nnn2C1CCCC1	x	x	x	n
CCOC(=O)N1CCC(N2Cc3cccc(C(=O)Nc4ccccc4OC)c3C2=O)CC1	9.28µM	n	u	n
Cc1cc(NC(=O)c2cc(CC(C)C)on2)no1	n	n	n	n
CCCNC(=O)C1(CC2CC(c3ccccc3)=NO2)CCN(C(=O)C2CCCC2)CC1 (centres undefined)	13.1µM	n	14.7µM	n
O=C(NC1CCN(Cc2ccccc2)CC1)c1ccccc1NS(=O)(=O)c1ccc(F)cc1	x	n	x	x
CCOc1ccc2c(c1)C(=NNC(=O)c1ccncc1)c1cc(OCC)ccc1-2	9.3µM	n	2.1µM	n
CCc1c(C)sc(NC(=O)c2cc(CC(C)C)on2)c1C#N	x	n	13.1µM	n
CC(NC(=O)CN1CCN(c2ccccc2F)CC1)c1ccccc1 (centres undefined)	n	n	u	n
COc1ccc(CNC(=S)Nc2ccccc2)cc1	u	n	13µM	35µM
CC(=O)N(C)c1ccc(NC(=S)NC(=O)/C=C/c2ccco2)cc1	u	n	n	28.2µM
COc1ccccc1NC(=O)C1=C(C)Nc2nc(-c3ccc(N(C)C)cc3)nn2C1c1ccncc1 (centres undefined)	15µM	n	9.3µM	n
CCOC(=O)C1C(c2cccs2)NC(=O)N(C)C1(O)C(F)(F)F (centres undefined)	n	n	n	n
COc1ccccc1N(C(=O)c1ccncc1)c1nc(-c2ccc([N+](=O)[O-])cc2)cs1	9.3µM	n	u	n
COc1ccc2[nH]c(=O)c(CN(CC3CCCO3)S(=O)(=O)c3ccccc3)cc2c1 (centres undefined)	n	n	1.65µM	n
Cc1ccc(-n2c(SCC(=O)Nc3ccc4c5c(cccc35)CC4)nc(O)cc2=O)cc1	2.9µM	u	2.6µM	n
COc1ccc(-c2cc(-c3nnc(COC(=O)c4ccc(O)cc4)o3)c3ccccc3n2)cc1OC	9.3µM	n	u	n
CCCCSCCCNC(=O)CN1C(=O)COc2ccc(S(=O)(=O)N3CCC(C)CC3)cc21	x	x	x	n
CCc1cc2c3c(c1)C1(C(=O)N3C(C)(C)CC2C)C(C#N)=C(N)N2C(=C1C#N)Nc1ccccc12 (centres undefined)	9.28µM	n	n	n
SMILES	Pf growth 48h	SARS PLpro yeast	Pf growth 96h	Sm TGR block
CCOC(=O)N1CCC(N2C(=O)c3ccccc3C2Nc2cc(Cl)c(OC)cc2OC)CC1 (centres undefined)	13µM	n	u	n
COc1ccc(CCNC(=O)c2ccc3c(c2)N(Cc2cccc(Cl)c2)C(=O)c2ccccc2S3=O)cc1OC (centres undefined)	x	x	x	n
Cc1ccccc1NC(=O)C(C)N1C(=O)c2ccccc2C1=O (centres undefined)	n	n	2.94µM	n
Cc1[nH]n(-c2ccc(Cl)c(Cl)c2)c(=O)c1CCO	u	n	u	n
O=C(CSc1nnc(SCc2ccccc2)s1)N/N=C/C=C/c1ccco1	n	n	n	40µM
Oc1ccccc1-c1nc2c3ccccc3c3ccccc3c2[nH]1	9.3µM	n	u	n
C=CCn1c(COc2ccc(OC)cc2)nnc1SC(C)C(=O)NC1CC1 (centres undefined)	n	n	u	n
COc1ccc(C(=O)/C=C/C(=O)N(Cc2ccccc2)C(C(=O)NC2CCCCC2)c2ccncc2)c(O)c1 (centres undefined)	u	n	n	n
